Measurements: PubChem BioAssay AID1159580 (chemical genetic matrix, 2015)
Screen size: about 5,500 compounds; about 2,000 (36%) were called active. Another 18% or so got no clear call; they are omitted. Rule as the data show it: active = normalized growth mostly below about 0.91 (no sharp cut-off); inconclusive = no clear call, values can overlap the other calls; inactive = mostly above about 0.92. This is one part of the list.

Assay: chemical genetic growth profiling, strain panel (AID 1159580);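 also: tested at 20 µM; growth read once vehicle control cultures reached saturation at 30 °C; 1 = growth at the plate median or of vehicle wells; lower values mean less growth of the strain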
Settings: S. cerevisiae deletion strains, growth OD
[1] = locus YBR021W, strain FUR4, hits give low values
[2] = locus YBR229C, strain ROT2, hits give low values
[3] = locus YCL029C, strain bik1, hits give low values
[4] = locus YDL035C, strain GPR1, hits give low values
[5] = locus YDL074C, strain BRE1, hits give low values
[6] = locus YDL101C, strain DUN1, hits give low values
[7] = locus YDL185W, strain tfp1, hits give low values
[8] = locus YDL192W, strain arf1, hits give low values
[9] = locus YDR101C, strain arx1, hits give low values
[10] = locus YDR162C, strain NBP2, hits give low values
[11] = locus YDR318W, strain mcm21, hits give low values
[12] = locus YDR388W, hits give low values
[13] = locus YDR502C, strain sam2, hits give low values
[14] = locus YEL061C, strain CIN8, hits give low values
[15] = locus YER110C, hits give low values
[16] = locus YER155C, strain BEM2, hits give low values
[17] = locus YER167W, strain BCK2, hits give low values
[18] = locus YGL078C, strain dbp3, hits give low values
[19] = locus YGL086W, strain mad1, hits give low values
[20] = locus YGL248W, strain PDE1, hits give low values
[21] = locus YGR078C, strain PAC10, hits give low values
[22] = locus YGR135W, strain pre9, hits give low values
[23] = locus YGR252W, strain gcn5, hits give low values
[24] = locus YHR030C, strain SLT2, hits give low values
[25] = locus YHR079C, strain IRE1 (second series), hits give low values
[26] = locus YHR094C, strain hxt1, hits give low values
[27] = locus YHR129C, strain ARP1, hits give low values
[28] = locus YHR200W, strain rpn10, hits give low values
[29] = locus YIL066C, strain RNR3, hits give low values
[30] = locus YIL073C, strain SPO22, hits give low values
[31] = locus YIL125W, strain kgd1, hits give low values
[32] = locus YIR030C, strain dcg1, hits give low values
[33] = locus YJL095W, strain BCK1, hits give low values
[34] = locus YJL134W, strain LCB3, hits give low values
[35] = locus YJL168C, strain set2, hits give low values
[36] = locus YJL187C, strain SWE1 (second series), hits give low values
[37] = locus YJR043C, strain POL32, hits give low values
[38] = locus YJR075W, strain HOC1, hits give low values
[39] = locus YKL009W, strain mrt4, hits give low values
[40] = locus YKL068W, hits give low values
[41] = locus YKL085W, strain MDH1 (second series), hits give low values
[42] = locus YKL085W, strain MDH1, hits give low values
[43] = locus YKR001C, strain vps1, hits give low values
[44] = locus YLR039C, strain RIC1, hits give low values
[45] = locus YLR058C, strain SHM2, hits give low values
[46] = locus YLR102C, strain apc9, hits give low values
[47] = locus YLR262C, strain YPT6, hits give low values
[48] = locus YLR268W, strain sec22, hits give low values
[49] = locus YLR330W, strain CHS5, hits give low values
[50] = locus YLR342W, strain FKS1 (second series), hits give low values
[51] = locus YLR371W, strain rom2, hits give low values
[52] = locus YLR418C, strain cdc73, hits give low values
[53] = locus YML016C, strain PPZ1, hits give low values
[54] = locus YML032C, strain rad52, hits give low values
[55] = locus YML124C, strain tub3, hits give low values
[56] = locus YMR078C, strain ctf18, hits give low values
[57] = locus YMR223W, strain ubp8, hits give low values
[58] = locus YMR307W, strain GAS1, hits give low values
[59] = locus YNL067W, strain RPL9B, hits give low values
[60] = locus YNL128W, strain TEP1, hits give low values
[61] = locus YNL233W, strain BNI4, hits give low values
[62] = locus YNL250W, strain rad50, hits give low values
[63] = locus YNL271C, strain bni1, hits give low values
[64] = locus YNL298W, strain CLA4, hits give low values
[65] = locus YNL307C, strain MCK1, hits give low values
[66] = locus YNL322C, strain KRE1, hits give low values
[67] = locus YNR052C, strain pop2, hits give low values
[68] = locus YOL147C, strain pex11, hits give low values
[69] = locus YOR061W, strain CKA2, hits give low values
[70] = locus YOR069W, strain VPS5, hits give low values
[71] = locus YOR136W, strain idh2, hits give low values
[72] = locus YOR144C, strain elg1, hits give low values
[73] = locus YOR184W, strain ser1, hits give low values
[74] = locus YOR316C, strain cot1, hits give low values
[75] = locus YPR119W, strain clb2, hits give low values
[76] = locus YPR141C, strain kar3, hits give low values
[77] = locus YPR163C, strain tif3, hits give low values
[78] = locus YPR167C, strain met16, hits give low values
[79] = strain wtn01, hits give low values

Measured: normalized growth

CC(C)(O)[C@@H]1Cc2cc3ccc(=O)oc3cc2O1
inactive: [1] 1.03 | [2] 1 | [3] 1.01 | [4] 1.02 | [5] 1.04 | [6] 1.01 | locus YDL134C, strain PPH21, hits give low values 1 | [7] 1.02 | [8] 1.03 | [9] 1 | locus YDR150W, strain NUM1, hits give low values 1 | [10] 0.989 | [11] 1.01 | [12] 1.01 | [13] 1.04 | [14] 1 | [15] 1.01 | [16] 1 | [17] 1.02 | [18] 1.01 | [19] 1.03 | [20] 1.01 | [21] 1 | [22] 0.996 | locus YGR229C, strain SMI1, hits give low values 1.04 | [23] 0.991 | [24] 1.01 | [25] 1 | [26] 1.01 | [27] 1.01 | [28] 1.03 | [29] 1.01 | [30] 1.02 | [31] 1.02 | [32] 1.02 | [33] 1.03 | [34] 1.02 | [35] 1.03 | [36] 1.01 | [37] 1.01 | [38] 1.01 | [39] 1.01 | [40] 1.02 | [41] 1 | [42] 1 | [43] 1.01 | [44] 1.01 | [45] 1.01 | [46] 1.02 | [47] 0.995 | [48] 1.03 | [49] 1.01 | [50] 1.07 | [51] 1.02 | [52] 0.989 | [53] 1.01 | [54] 1.02 | [55] 1.02 | [56] 1.03 | [57] 0.997 | [58] 1.1 | [59] 0.999 | [60] 1.02 | [61] 1.02 | [62] 1 | [63] 1 | [64] 1.01 | [65] 1.03 | [66] 1.01 | [67] 1.01 | locus YOL012C, strain htz1 1.44 | [68] 1.01 | [69] 1.01 | [70] 1.01 | [71] 1.02 | [72] 1 | [73] 1 | [74] 1.05 | locus YPL241C, strain CIN2, hits give low values 1.01 | [75] 1.02 | [76] 1.01 | [77] 1.01 | [78] 1.03 | [79] 1.05

CC(C)C1COc2cc3oc(=O)ccc3cc2O1 (stereo not given)
inactive: [18] 0.976 | [31] 0.958 | [39] 0.916 | [40] 0.964 | [41] 0.945 | [42] 0.945 | [62] 0.989 | locus YOL012C, strain htz1 0.681 | [76] 0.959
active: [1] 0.0979 | [2] 0.837 | [3] 0.616 | [4] 0.389 | [5] 0.287 | [6] 0.293 | [7] 0.874 | [8] 0.0841 | [9] 0.714 | [10] 0.0569 | [11] 0.546 | [12] 0.241 | [13] 0.289 | [14] 0.17 | [15] 0.698 | [16] 0.592 | [17] 0.503 | [19] 0.589 | [20] 0.257 | [21] 0.191 | [22] 0.366 | [23] 0.209 | [24] 0.0511 | [25] 0.89 | [26] 0.92 | [27] 0.396 | [28] 0.433 | [29] 0.223 | [30] 0.122 | [32] 0.701 | [33] 0.0654 | [34] 0.906 | [35] 0.834 | [36] 0.497 | [37] 0.218 | [38] 0.688 | [43] 0.0786 | [44] 0.106 | [45] 0.466 | [46] 0.887 | [47] 0.148 | [48] 0.443 | [49] 0.0515 | [50] 0.0669 | [51] 0.0882 | [52] 0.125 | [53] 0.381 | [54] 0.639 | [55] 0.738 | [56] 0.792 | [57] 0.44 | [58] 0.196 | [59] 0.711 | [60] 0.348 | [61] 0.285 | [63] 0.728 | [64] 0.754 | [65] 0.157 | [66] 0.0872 | [67] 0.145 | locus YOL006C, strain TOP1, hits give low values 0.152 | [68] 0.66 | [69] 0.101 | [70] 0.519 | [71] 0.842 | [72] 0.843 | [73] 0.262 | [74] 0.875 | [75] 0.336 | [77] 0.703 | [78] 0.636 | [79] 0.394
